Assay results reported in PubChem BioAssay (Tox21).
Inconclusive results are not listed. Active and inactive are the calls of the source. Unless noted, calls follow the shape of the dose curve; as a rule, active = well fitted curve in the direction sought with a large enough effect in the repeat runs; inconclusive = weak or mixed curves; inactive = no such curve, though single readings can be large; an effect the other way counts as inactive or inconclusive.

How the values were obtained:
[1] = qHTS assay for small molecules that induce genotoxicity in human embryonic kidney cells expressing luciferase-tagged ATAD5 (AID 651632); also: nearly all actives have a fitted effect of over 15% in size
How it was run: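 Quantitative HTS in HEK293T expressing luciferase-tagged ATAD5, whose levels rise upon DNA damage. Exposure ran 16 hr at 37C and 5% CO2, with luminescence read 30 min after Amplite addition at room temperature.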

[2] = qHTS assay for small molecule agonists of the p53 signaling pathway - cell viability (AID 651633; calls by dose curve;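 also: p53RE-bla HCT reporter cells with a stable beta-lactamase p53 reporter; series mostly up to about 83 µM; nearly all actives have a fitted effect of over 30% in size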)
How it was run: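 p53RE-bla cells were treated with compound for 16 hours at 37 C. Cytotoxicity was then measured as CellTiter-Glo luminescence after 30 min at room temperature.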

[3] = qHTS assay for small molecule disruptors of the mitochondrial membrane potential - cell viability (AID 720634; calls by dose curve;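 also: human HepG2 liver cancer cells; series mostly up to about 83 µM; nearly all actives have a fitted effect of over 20% in size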)
How it was run: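 ATP-based luminescent viability readout (CellTiter-Glo, 30 min, room temperature) in HepG2 cells multiplexed with the m-MPI membrane potential dye; compound exposure lasted 1 hr at 37 C.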

[4] = qHTS assay to test for compound auto fluorescence at 590 nm (red) in HepG2 cells (AID 720674)
How it was run: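 Fluorescence at 590 nm emission following 540 nm excitation was recorded from HepG2 wells one hour after compound transfer, with DMSO-only wells as vehicle and Rose Bengal sodium equivalency as the scale.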

[5] = qHTS assay to test for compound auto fluorescence at 535 nm (green) in HepG2 cells (AID 720675)
[6] = qHTS assay to test for compound auto fluorescence at 460 nm (blue) in HEK293 cells (AID 720678)
How it was run: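 HEK293, 2,000 cells/well, 10% dialyzed FBS; attach 4-5 hr 37C; pin compound or DMSO; o/n 37C/5% CO2; fluorescence 405/460 nm; triamterene-equivalent units.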

[7] = qHTS assay to test for compound auto fluorescence at 590 nm (red) in HEK293 cells (AID 720679)
How it was run: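 Intensity at 540nm excitation and 590nm emission is reported as Rose Bengal sodium-equivalent autofluorescence. Measurements followed overnight exposure (37C, 5% CO2) of HEK293 cells, 2,000 per well, to 23 nL compound.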

[8] = qHTS assay to test for compound auto fluorescence at 535 nm (green) in HEK293 cells (AID 720680)
[9] = qHTS assay to test for compound auto fluorescence at 460 nm (blue) in HEK293 cell free culture (AID 720681)
How it was run: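 Compounds were added to cell-free DMEM with 10% FBS and fluorescence read directly. The blue channel used 405 nm excitation and 460 nm emission, with triamterene as the reference fluorophore.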

[10] = qHTS assay to test for compound auto fluorescence at 535 nm (green) in HEK293 cell free culture (AID 720682)
How it was run: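 Cell-free medium (DMEM, 10% FBS) receives compound or DMSO by pintool. Plate read directly at Ex 485/Em 535 nm. Signal converted to fluorescein equivalency.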

[11] = qHTS assay to test for compound auto fluorescence at 590 nm (red) in HEK293 cell free culture (AID 720683)
How it was run: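 Cell-free wells of DMEM with 10% FBS received compound, and intrinsic fluorescence was read at excitation/emission 540/590 nm. Values expressed as equivalence to Rose Bengal sodium.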

[12] = qHTS assay to test for compound auto fluorescence at 590 nm (red) in HepG2 cell free culture (AID 720684)
How it was run: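 Auto fluorescence equivalency versus Rose Bengal sodium, red channel Ex/Em 540/590 nm; compounds in cell-free MEM/10% FBS; DMSO vehicle control.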

[13] = qHTS assay to test for compound auto fluorescence at 460 nm (blue) in HepG2 cell free culture (AID 720685)
How it was run: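 Cell-free plates of MEM plus 10% FBS received 23 nL compound or DMSO vehicle; blue-channel (405/460 nm) intensity scored against triamterene as reference fluorophore.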

[14] = qHTS assay to test for compound auto fluorescence at 535 nm (green) in HepG2 cell free culture (AID 720686)
[15] = qHTS assay to test for compound auto fluorescence at 460 nm (blue) in HepG2 cells (AID 720687)
How it was run: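 HepG2 cells in MEM with 10% FBS, attached overnight at 37 C, were exposed to compound or DMSO for 1 hr at 37 C, 5% CO2. Blue fluorescence was read at 405/460 nm, with triamterene as reference fluorophore.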

[16] = target: Glucocorticoid receptor (Homo sapiens) (UniProt P04150); assay: qHTS assay to identify small molecule agonists of the glucocorticoid receptor (GR) signaling pathway (AID 720691; active = well fitted activation curve with a large enough effect in the signal ratio in the repeat runs, not every such curve was filed as active; the % refers to the signal ratio)
How it was run: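 Cells: GR-bla HeLa, endogenous GR with stably integrated GRE-beta-lactamase reporter. Treatment 18 h, 37 C, compounds delivered in DMSO. Detection via LiveBLAzer B/G FRET substrate, 2 h RT, fluorescence intensity.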

[17] = target: Glucocorticoid receptor (Homo sapiens) (UniProt P04150); assay: qHTS assay to identify small molecule antagonists of the glucocorticoid receptor (GR) signaling pathway (AID 720692; active = well fitted inhibition curve with a large enough effect in the signal ratio in the repeat runs, not every such curve was filed as active; the % refers to the signal ratio)
How it was run: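 Quantitative HTS in antagonist format: HeLa cells expressing endogenous GR and a stably integrated GRE-bla reporter, stimulated with 5 nM dexamethasone (final) alongside test compounds for 18 h.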

[18] = qHTS assay for small molecules that induce genotoxicity in human embryonic kidney cells expressing luciferase-tagged ATAD5 - cell viability (AID 651634; calls by dose curve; also: nearly all actives have a fitted effect of over 25% in size)
How it was run: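 After 15.5 hr incubation with compound at 37C, 5% CO2, HEK293T ATAD5-luciferase cells received CellTiter-Fluor reagent; fluorescence intensity was quantified following 30 min at 37C.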

[19] = qHTS assay for small molecule disruptors of the mitochondrial membrane potential (AID 720635)
How it was run: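 HepG2 cells exposed to compound 1 hr at 37C, then Mito-MPS dye 30 min. Ratio read of aggregate (540/590 nm) versus monomer (490/535 nm) fluorescence.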

Measured: Potency

Glucocorticoid receptor (Homo sapiens), sequence (P04150 whole entry, looked up): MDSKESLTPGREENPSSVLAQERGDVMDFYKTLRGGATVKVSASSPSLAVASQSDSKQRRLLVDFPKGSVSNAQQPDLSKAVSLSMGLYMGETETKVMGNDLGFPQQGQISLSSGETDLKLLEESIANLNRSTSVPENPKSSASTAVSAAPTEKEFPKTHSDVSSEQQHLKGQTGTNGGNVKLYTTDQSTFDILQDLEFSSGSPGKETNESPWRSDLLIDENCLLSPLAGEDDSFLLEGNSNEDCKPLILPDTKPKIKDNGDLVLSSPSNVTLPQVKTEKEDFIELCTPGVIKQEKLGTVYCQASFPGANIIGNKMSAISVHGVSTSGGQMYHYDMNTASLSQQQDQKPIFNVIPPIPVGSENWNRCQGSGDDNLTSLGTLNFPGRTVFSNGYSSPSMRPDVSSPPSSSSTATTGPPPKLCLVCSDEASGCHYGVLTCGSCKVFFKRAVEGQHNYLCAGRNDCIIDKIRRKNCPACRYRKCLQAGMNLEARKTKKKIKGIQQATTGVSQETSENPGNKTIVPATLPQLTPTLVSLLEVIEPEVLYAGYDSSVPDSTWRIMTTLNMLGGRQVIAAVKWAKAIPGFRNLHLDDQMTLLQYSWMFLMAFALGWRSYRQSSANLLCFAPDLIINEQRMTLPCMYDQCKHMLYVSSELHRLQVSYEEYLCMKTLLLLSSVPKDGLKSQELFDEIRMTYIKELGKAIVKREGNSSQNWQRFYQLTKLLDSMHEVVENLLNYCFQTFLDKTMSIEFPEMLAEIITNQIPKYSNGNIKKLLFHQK

COc1cc(N)ccc1C
inactive: [1] | [2] | [3] | [4] | [5] | [6] | [7] | [8] | [9] | [10] | [11] | [12] | [13] | [14] | [15] | [16] | [17]

O=S(=O)(O)c1ccc2cc(O)c(S(=O)(=O)O)cc2c1
inactive: [1] | [2] | [18] | [3] | [4] | [5] | [7] | [8] | [10] | [11] | [12] | [14] | [15] | [17]

CC(C)c1ccc2cc(C(C)C)ccc2c1
inactive: [1] | [18] | [3] | [4] | [5] | [7] | [8] | [9] | [10] | [11] | [12] | [13] | [14] | [15] | [17]

CCCOC(OCCC)OCCC
inactive: [1] | [18] | [3] | [4] | [5] | [6] | [7] | [8] | [10] | [11] | [12] | [13] | [14] | [15] | [17]

O=C(O)c1cc(Br)c(O)c(Br)c1
inactive: [2] | [18] | [3] | [19] | [4] | [5] | [6] | [8] | [9] | [11] | [12] | [13] | [14] | [15] | [16] | [17]

COc1cc2c(cc1OC)[C@@H]1CC(=O)[C@@H](CC(C)C)CN1CC2
inactive: [18] | [3] | [4] | [5] | [6] | [7] | [8] | [10] | [11] | [12] | [13] | [15]

CC(=O)c1ccc2c(c1)Cc1ccccc1-2
inactive: [18] | [3] | [4] | [5] | [6] | [7] | [8] | [9] | [10] | [11] | [13] | [14] | [15]

CC(C)(C)c1cc(CCC(=O)NN)cc(C(C)(C)C)c1O
inactive: [1] | [2] | [18] | [3] | [4] | [5] | [7] | [8] | [9] | [10] | [11] | [12] | [13] | [14] | [15]
